DT40 TDP1 CPT = DT40-hTDP1 cell growth loss with CPT | chicken DT40 Tdp1-/-;hTDP1 cells + 20 nM CPT, ATP luminescence, 48 h | hit rate 12% among 420,000 | AID 686979 | Potency, µM (doses to about 46.2 µM), most hits filed as inhibitors; also: nearly all actives have a fitted effect of over 55% in size
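Chicken DT40 Tdp1-/- cells stably complemented with human TDP1 were seeded at 400 cells/well in medium containing 20 nM camptothecin, exposed to pin-transferred compounds, and grown at 37 °C for at least 48 hr. Viability was read as ATP luminescence.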
ClpP mod = qHTS Assay for Activators of ClpP; ATP-dependent Clp protease proteolytic subunit (Bacillus subtilis (strain 168)), P80244; purified B. subtilis ClpP, FRET peptide cleavage, 20 min; Potency, µM (doses to about 57.5 µM); hit rate 1.9% among 340,000; active = well fitted falling curve with a large enough effect; inconclusive = small, poorly fitted or top-dose-only effect; inactive = no such curve, though single readings can be large or run the other way; also: the source files actives as falling curves though it sought activators and does not explain the sign; nearly all actives have a fitted effect of over 65% in size
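Purified B. subtilis ClpP, 10 microg/mL final in Tris/HCl pH8 with KCl, BSA, glycerol and Tween-20, cleaved an Abz/nitrotyrosine-quenched decapeptide. Fluorescence (ex 320, em 430) was read at 0 and 20 min at room temperature. Delta was normalized to 5.8 microM ADEP and DMSO/no-enzyme controls.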
TDP1 cell noCPT = qHTS for Inhibitors of human tyrosyl-DNA phosphodiesterase 1 (TDP1): qHTS in cells in absence of CPT | DT40 Tdp1-/- hTDP1 cells, no CPT, ATP luminescence, 48 h | Potency, µM (doses to about 46.2 µM), most hits filed as inhibitors | hit rate 15% among 420,000 | AID 686978, 2013; also: nearly all actives have a fitted effect of over 55% in size
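DT40 Tdp1-/-;hTDP1 cells, no CPT (DMSO vehicle only), 400 cells/well; compounds pin-transferred; ≥48 hr, 37 °C; CellTiter-Glo 30 min RT dark, luminescence read.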
TDP1 inh = TDP1 (human) enzyme inhibition; hit rate 0.28% among 350,000; Q9NUW8; AID 485290; Potency, µM (titrated, usually from 130 µM), usual class: inhibitors; recombinant TDP1, AlphaScreen DNA substrate cleavage; also: nearly all actives have a fitted effect of over 40% in size
Target sequence (Q9NUW8 whole entry, looked up): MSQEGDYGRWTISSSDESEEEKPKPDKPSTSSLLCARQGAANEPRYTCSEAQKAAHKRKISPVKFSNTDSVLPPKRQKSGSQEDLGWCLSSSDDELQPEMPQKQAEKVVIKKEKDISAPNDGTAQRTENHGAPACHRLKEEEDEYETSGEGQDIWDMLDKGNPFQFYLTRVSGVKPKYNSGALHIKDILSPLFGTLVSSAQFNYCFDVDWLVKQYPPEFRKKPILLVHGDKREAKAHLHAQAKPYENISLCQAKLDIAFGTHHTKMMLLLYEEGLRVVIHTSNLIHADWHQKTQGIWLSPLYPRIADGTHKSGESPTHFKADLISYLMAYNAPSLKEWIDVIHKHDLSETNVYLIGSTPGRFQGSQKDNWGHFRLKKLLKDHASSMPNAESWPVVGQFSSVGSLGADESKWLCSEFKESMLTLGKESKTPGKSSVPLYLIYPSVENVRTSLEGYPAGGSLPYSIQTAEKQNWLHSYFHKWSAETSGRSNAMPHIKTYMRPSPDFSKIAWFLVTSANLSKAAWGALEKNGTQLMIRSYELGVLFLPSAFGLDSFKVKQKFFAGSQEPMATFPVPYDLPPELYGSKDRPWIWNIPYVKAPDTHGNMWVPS
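Compounds were preincubated with Tdp1 (1 nM final) for 15 min at room temperature before substrate (15 nM final) started a 5 min reaction; beads (10 ug/ml final) were then added for 10 min before AlphaScreen detection.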
Hits are given with their value; [ ] = remark or other dose. The list is not random: actives were taken first. Their share in the collection is about 17%. Unless noted, calls follow the shape of the dose curve; as a rule, active = well fitted curve in the direction sought with a large enough effect; inconclusive = small, poorly fitted or top-dose-only effect, or another doubt; inactive = no such curve, though single readings can be large; an effect the other way counts as inactive or inconclusive.

For COc1ccc2c(CC(=O)OCC(=O)N(C)c3c(N)n(Cc4ccccc4)c(=O)[nH]c3=O)coc2c1 the results were DT40 TDP1 CPT inactive, ClpP mod inactive and TDP1 cell noCPT inconclusive.
`Cc1c(C(=O)OC2CCCCC2)[nH]c2c1C(=O)CC(c1ccccc1Cl)C2` (configuration not stated) gave DT40 TDP1 CPT 4.1µM, ClpP mod inactive, TDP1 cell noCPT 2.1µM and TDP1 inh inactive.
`Cc1ccc(Cn2cc(S(=O)(=O)c3cccc(C)c3)c(=O)c3cc(F)c(N4CCOCC4)cc32)cc1` gave DT40 TDP1 CPT inconclusive, ClpP mod inactive, TDP1 cell noCPT inactive and TDP1 inh inactive.
`O=C(NC(Cc1ccccc1)C(=O)O)C1CCN(S(=O)(=O)c2ccccc2C(F)(F)F)CC1` (configuration not stated) gave DT40 TDP1 CPT inactive, ClpP mod inactive and TDP1 cell noCPT inactive.
Screening CC1CN(C(=O)Nc2ccc(C(=O)NCCc3ccccc3Cl)cc2)c2ccccc2S1 (configuration not stated) returned DT40 TDP1 CPT 23µM, ClpP mod inactive, TDP1 cell noCPT 21µM and TDP1 inh inactive.
Screening CC(C)(C)CC(C)(C)c1ccc(OCCOCC[N+](C)(C)Cc2ccccc2)cc1 returned DT40 TDP1 CPT 4.1µM, ClpP mod inactive and TDP1 cell noCPT 2.9µM.
Screening COc1ccc(-n2c(-c3ccccc3)cc3c2CCCC3=O)cc1 returned DT40 TDP1 CPT inactive, ClpP mod inactive, TDP1 cell noCPT inconclusive and TDP1 inh inactive.
Screening O=C(OCC(=O)N1CCN(c2ccccc2)CC1)c1ccc[n+]([O-])c1 returned DT40 TDP1 CPT inactive, ClpP mod inactive, TDP1 cell noCPT inactive and TDP1 inh inactive.
For O=C(Nc1ccc(Oc2cccc(C(F)(F)F)c2)nc1)c1cccs1 the results were DT40 TDP1 CPT 21µM, TDP1 cell noCPT 16µM and TDP1 inh inactive.
Cc1cccc(N2CCN(C(=O)c3cc4cc(F)ccc4[nH]3)CC2)c1C was read as DT40 TDP1 CPT inconclusive, ClpP mod inactive and TDP1 cell noCPT inconclusive.
For COc1ccc(NC(=O)CSc2nnc(-c3cccs3)n2N)c(OC)c1 the results were DT40 TDP1 CPT inactive, ClpP mod inactive, TDP1 cell noCPT inactive and TDP1 inh inactive[0.505 µM].
Screening COc1ccc(-c2noc(CN(C(=O)COc3cc(C)c(Br)c(C)c3)C(C)C)n2)cc1 returned DT40 TDP1 CPT 18µM, ClpP mod inactive, TDP1 cell noCPT 23µM and TDP1 inh inactive.
Screening CCN(CC)c1ccc(NS(=O)(=O)c2ccc3c(c2)oc(=O)n3C)c(C)c1 returned DT40 TDP1 CPT 26µM, ClpP mod inactive, TDP1 cell noCPT inconclusive and TDP1 inh inactive.
For O=c1c2ccccc2nc(/C=C/c2c[nH]c3ccccc23)n1CCO the results were DT40 TDP1 CPT 4.6µM, ClpP mod inactive, TDP1 cell noCPT 6.5µM and TDP1 inh inactive.
`CC(C)Cc1nc(N2CCN(C(=O)c3ccccc3)CC2)c(C#N)c2c1CCC2` gave DT40 TDP1 CPT inconclusive, ClpP mod 32µM, TDP1 cell noCPT inconclusive and TDP1 inh inactive.
COc1cccc(CNCCSc2nnnn2C)c1OCc1ccc(F)cc1 was read as DT40 TDP1 CPT inconclusive, ClpP mod inactive, TDP1 cell noCPT 21µM and TDP1 inh inactive.
CC(=O)COc1ccc2c(-c3cccc([N+](=O)[O-])c3)cc(=O)oc2c1 was read as DT40 TDP1 CPT inconclusive, ClpP mod inactive, TDP1 cell noCPT 23.1µM and TDP1 inh inactive.
`OC[C@H]1OC(O)[C@H](O)[C@@H]1O` (some centres not stated) gave DT40 TDP1 CPT inactive, ClpP mod inactive and TDP1 cell noCPT inactive.
Screening COC(=O)CCN1CCC2CC1c1cc(N3CCCCC3)ccc12 (configuration not stated) returned DT40 TDP1 CPT inactive, ClpP mod inactive and TDP1 cell noCPT inactive.
Screening Cc1ccc(-n2cnc3cc(C(=O)NC4CCCCCC4)ccc32)c(C)c1 returned DT40 TDP1 CPT inconclusive, ClpP mod inactive, TDP1 cell noCPT 16µM and TDP1 inh inactive.
Screening O=C(CSc1nc(C2CCCCC2)nc2ccccc12)NCc1ccco1 returned DT40 TDP1 CPT inconclusive, ClpP mod inactive and TDP1 cell noCPT 21µM.
Screening CC(C)Oc1ccc(/C=N/NC(N)=S)cc1 returned DT40 TDP1 CPT inactive, ClpP mod inactive, TDP1 cell noCPT inconclusive and TDP1 inh inactive.
Screening O=C(CCN1CCOCC1)c1ccc(N2CCCCC2)cc1 returned DT40 TDP1 CPT 1.6µM, ClpP mod inactive, TDP1 cell noCPT 4.1µM and TDP1 inh inactive.
Screening CCc1ccc2oc(-c3cccc(NC(=O)c4cc5ccccc5o4)c3)nc2c1 returned DT40 TDP1 CPT inconclusive, ClpP mod inconclusive, TDP1 cell noCPT inconclusive and TDP1 inh inactive[12.3 µM].
Screening COc1cccc(N2CCN(C(=O)c3cc4c(s3)CCCCC4)CC2)c1 returned DT40 TDP1 CPT inconclusive, ClpP mod inactive, TDP1 cell noCPT inconclusive and TDP1 inh inactive.
For COC(=O)c1ccc(C2c3c(-c4ccccc4O)n[nH]c3C(=O)N2Cc2ccncc2)cc1 (configuration not stated) the results were DT40 TDP1 CPT 18µM, ClpP mod inactive, TDP1 cell noCPT inconclusive and TDP1 inh inactive.
For Cc1cc(=O)n2nc(N3CCCC3C(=O)Nc3cccc(F)c3)sc2n1 (configuration not stated) the results were DT40 TDP1 CPT inactive, ClpP mod inactive and TDP1 cell noCPT inactive.
Screening CC(C)=CCc1c(O)c(CC=C(C)C)c2c(c1O)C(=O)CC(c1ccc(O)cc1)O2 (configuration not stated) returned DT40 TDP1 CPT inconclusive, ClpP mod inactive, TDP1 cell noCPT 18µM and TDP1 inh inactive.
Screening O=C1N=C(C=c2ccc(=Cc3[nH]c(=O)[nH]c3O)cc2)C(=O)N1 returned TDP1 inh inactive.
`O=C(COC(=O)c1ccccc1[N+](=O)[O-])Nc1nnc(-c2ccccc2)o1` gave DT40 TDP1 CPT inactive, TDP1 cell noCPT inactive and TDP1 inh inactive.
C=CCn1c(-c2ccoc2)n[nH]c1=S was read as DT40 TDP1 CPT inactive, ClpP mod 31.6µM, TDP1 cell noCPT inactive and TDP1 inh inactive.
Cn1c(=O)c2c(nc(CN3CCN(c4cccc(Cl)c4)CC3)n2CCc2ccccc2)n(C)c1=O was read as DT40 TDP1 CPT 13µM, ClpP mod inactive and TDP1 cell noCPT 10µM.
For O=C(Cn1cnc2ccccc2c1=O)NCCC(=O)Nc1ccc(F)cc1 the results were DT40 TDP1 CPT inactive, ClpP mod inactive, TDP1 cell noCPT inactive and TDP1 inh inactive.
`CN(C(=O)CCCOc1ccc2[nH]c(=O)ccc2c1)C1CCCCC1` gave DT40 TDP1 CPT inactive, TDP1 cell noCPT inconclusive and TDP1 inh inactive.
For COC(=O)[C@H]1C[C@H]2CC[C@H](O)C[C@H]2N1Cc1c(F)cccc1Cl the results were TDP1 inh inactive.
Screening O=C(CC1N=C2c3ccccc3N=C(SCc3cccc(F)c3)N2C1=O)NCc1cccs1 (configuration not stated) returned DT40 TDP1 CPT inconclusive, ClpP mod inactive, TDP1 cell noCPT inconclusive and TDP1 inh inactive.
Screening CC(=O)Nc1cc(-c2cccc(C(=O)NCCN(C)C)c2)cn2c(-c3cccc(C(F)(F)F)c3)cnc12 returned DT40 TDP1 CPT inconclusive, ClpP mod inactive and TDP1 cell noCPT inconclusive.
